Source: ChEMBL document CHEMBL3988442, “University of Dundee, Small-Polar-MMV Screening Library” (2021)

biological target: T1, Aspartate--tRNA(Asp/Asn) ligase (Mycobacterium tuberculosis (strain ATCC 25618 / H37Rv)) (UniProt P9WFW3); assay: Assay for Asp RNA synthetase-1 from Mycobacterium tuberculosis; type: functional; parameters: scale not given: direction of the effect not stated beside the values; conditions: 30 µM; further: in the data most compounds retested in dose-response had high values
T1 sequence (whole entry): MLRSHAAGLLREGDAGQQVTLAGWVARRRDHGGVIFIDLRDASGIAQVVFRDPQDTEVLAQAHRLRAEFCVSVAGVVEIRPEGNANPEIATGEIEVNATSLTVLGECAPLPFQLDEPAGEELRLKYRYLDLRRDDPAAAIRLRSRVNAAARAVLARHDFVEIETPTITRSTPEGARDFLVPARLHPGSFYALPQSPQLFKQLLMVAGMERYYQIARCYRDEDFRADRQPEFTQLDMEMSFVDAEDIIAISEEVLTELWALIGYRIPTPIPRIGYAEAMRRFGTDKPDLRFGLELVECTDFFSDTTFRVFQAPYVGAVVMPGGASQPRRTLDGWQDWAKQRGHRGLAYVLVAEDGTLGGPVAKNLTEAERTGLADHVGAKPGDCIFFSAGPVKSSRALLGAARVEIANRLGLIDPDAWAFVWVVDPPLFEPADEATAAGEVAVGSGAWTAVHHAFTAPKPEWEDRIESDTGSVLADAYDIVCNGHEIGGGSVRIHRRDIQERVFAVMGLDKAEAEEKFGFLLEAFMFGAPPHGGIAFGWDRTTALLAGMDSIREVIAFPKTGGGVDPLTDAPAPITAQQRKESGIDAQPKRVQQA

SMILES | Percent Effect
Cc1nn(C)cc1C(=O)Nc1cccc(CN2CCC(CO)CC2)c1 | 3.06%
Cc1ccc(C(=O)NCCNc2ncccc2C#N)c(=O)[nH]1 | -1.85%
COc1cccc(OCCNC(=O)CN2CCN(C)CC2C)c1 (centres undefined) | -3.03%
Cc1cc(C(=O)N2CCCC(n3cncn3)C2)c(C)n1C1CC1 (centres undefined) | -2.4%
Cn1c(Cn2ccnc2)nnc1C1CCN(C(=O)C2(C)CC2)CC1 | -0.661%
CN(C)CCN1CCC2(CCN(C(=O)c3ccc(F)cc3)CC2)C1=O | 2.84%
CN(C)CCO[C@@H]1CC[C@H]2[C@H]1OCCN2C(=O)CCc1ccccc1 | -1.17%
CN(Cc1ccc(Cl)s1)C1CCCN(c2cccnn2)C1 (centres undefined) | 2.31%
COc1ccccc1Oc1ncccc1CNC(=O)[C@@H](C)NC(C)=O | 0.362%
Cc1nn(C)c(N2CCOCC2)c1CNC1CCc2ccccc2C1 (centres undefined) | -2.23%
O=C(c1ccccn1)N1CCc2c(nc(N3CCCC3)[nH]c2=O)C1 | -2.28%
COc1cccc2c1ccn2CCC(=O)N1CCCC(C(=O)O)C1 (centres undefined) | 6.53%
COCC(NC(=O)c1ccc[nH]1)c1cccc(C(F)(F)F)c1 (centres undefined) | -2.7%
CCNC(=O)N(C)C(c1cccc(F)c1)c1ccccn1 (centres undefined) | -4.31%
COc1cc(C(=O)NS(=O)(=O)c2cccc(C#N)c2)ccc1C | -2.04%
Cn1cc(C(=O)NCc2cn3c(n2)CN(Cc2ccccn2)CC3)cn1 | 6.41%
Cc1nnc2n1CCN(Cc1csc(Cc3ccccc3)n1)C2 | -4.28%
CCS(=O)(=O)CCN1CCC(N(C)Cc2noc(C(C)C)n2)C1 (centres undefined) | 0%
CCc1nnc2n1CCN(Cc1ccc3c(c1)OCCO3)C2 | 4.98%

biological target: Shiga toxin 2 (Escherichia coli O157:H7) (UniProt P09385+P09386); assay: E. coli 0.157:H7 Shiga Toxin SOP - stx2 screening assay; type: functional; parameters: scale not given: direction of the effect not stated beside the values; conditions: 30 µM

SMILES | Percent Effect
CN(CC1CC1)C(=O)CN(Cc1cccc(O)c1)C1CCC(O)CC1 (centres undefined) | 6.41%
c1cnc2c(c1)cc(C1CCOCC1)n2CCN1CCOCC1 | 4.5%
CN(c1cccnn1)C1CCN(C(=O)c2ccc3c(c2)COC3)CC1 | 13.1%
CN(Cc1cn2ccccc2c1C#N)C1CCCN(c2cccnn2)C1 (centres undefined) | -75.3%
c1ccc(C2CCCN2Cc2nnnn2C2CC2)cc1 (centres undefined) | -5.38%
Cc1ccc(C(=O)N2CCCS2(=O)=O)cc1Cl | -5.68%
Cc1cc(-c2nnc(SCC(=O)O)n2C(C)c2ccccc2)nn1C (centres undefined) | 2.98%
O=C(CCc1ccc(Cl)s1)N1CCCC(n2cncn2)C1 (centres undefined) | 5.05%
COc1ccc(OCC(=O)NC(C)c2ccc(F)cc2)c(C(=O)O)c1 (centres undefined) | 12%
Cc1ccoc1C(=O)N1CCOCC2(CCN(c3ncccn3)C2)C1 (centres undefined) | 8%
CCNC(=O)c1ccoc1CN1c2ccccc2CC1C (centres undefined) | -19.2%
O=C(CCc1nccs1)N1CCN(c2ncccn2)CC1 | 11.5%
CCc1nc(C2CCCN2Cc2nccn2Cc2ccccc2)no1 (centres undefined) | 12.2%
CNc1cncc(C2CCCN2C(=O)c2ccc3oc(C)cc3c2)n1 (centres undefined) | -4.12%
NC(=O)CCOc1nc(-c2ccccc2Cl)no1 | -35.8%
O=C(Nc1cnccn1)[C@H]1COC[C@H]2CN(C3CCCC3)C[C@H]21 | 8.55%
COc1ccc(C(=O)NCCCn2ccnc2)c(OC)n1 | -22.8%
CCOCC(O)CN1CCN(C(=O)c2cnc3n[nH]c(C)c3c2)CC1 (centres undefined) | 30.1%

SMILES | Percent Effect
CN1CCCC1c1cccc(Cc2ccccc2F)n1 (centres undefined) | 1.7%
Cc1cc(CN(C)C(=O)c2cccc(N3CCCC3=O)c2)no1 | -12.4%
CN1CCN(C(=O)[C@H]2C[C@@H]3CCN(c4ncc(F)cn4)C[C@@H]3O2)CC1 | -18.9%
Cc1nn(C)cc1C(=O)Nc1cccc(CN2CCC(CO)CC2)c1 | -101%
Cc1ccc(C(=O)NCCNc2ncccc2C#N)c(=O)[nH]1 | -19.7%
COc1cccc(OCCNC(=O)CN2CCN(C)CC2C)c1 (centres undefined) | -14.9%
Cc1cc(C(=O)N2CCCC(n3cncn3)C2)c(C)n1C1CC1 (centres undefined) | 9.3%
Cn1c(Cn2ccnc2)nnc1C1CCN(C(=O)C2(C)CC2)CC1 | -12.1%
CN(C)CCN1CCC2(CCN(C(=O)c3ccc(F)cc3)CC2)C1=O | -5.38%
CN(C)CCO[C@@H]1CC[C@H]2[C@H]1OCCN2C(=O)CCc1ccccc1 | -27.7%
CN(Cc1ccc(Cl)s1)C1CCCN(c2cccnn2)C1 (centres undefined) | -15%
COc1ccccc1Oc1ncccc1CNC(=O)[C@@H](C)NC(C)=O | -19.5%
Cc1nn(C)c(N2CCOCC2)c1CNC1CCc2ccccc2C1 (centres undefined) | -3.73%
O=C(c1ccccn1)N1CCc2c(nc(N3CCCC3)[nH]c2=O)C1 | -39.9%
COc1cccc2c1ccn2CCC(=O)N1CCCC(C(=O)O)C1 (centres undefined) | -30.4%
COCC(NC(=O)c1ccc[nH]1)c1cccc(C(F)(F)F)c1 (centres undefined) | -17.9%
CCNC(=O)N(C)C(c1cccc(F)c1)c1ccccn1 (centres undefined) | -5.85%
